Data from PubChem BioAssay AID504708 (Sanford-Burnham Center for Chemical Genomics, 2011).
Some of the results follow. A number with no mark means an inactive call. The source made the active and inactive calls.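 How the source made its calls: active means inhibition at or below a set negative limit, negative inhibition meaning the enzyme was activated; inactive means the rest.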

Biological target: Hexokinase HKDC1 (Homo sapiens) (UniProt Q2TB90)
Assay: compounds raising human HKDC1 activity – biochemical, single concentration, confirmation (AID 504708)
Details: recombinant HKDC1, G6PDH/diaphorase resazurin fluorescence; at 20 µM; stronger effect = lower value

Sequence of Hexokinase HKDC1 (Homo sapiens) (Q2TB90 whole entry, looked up): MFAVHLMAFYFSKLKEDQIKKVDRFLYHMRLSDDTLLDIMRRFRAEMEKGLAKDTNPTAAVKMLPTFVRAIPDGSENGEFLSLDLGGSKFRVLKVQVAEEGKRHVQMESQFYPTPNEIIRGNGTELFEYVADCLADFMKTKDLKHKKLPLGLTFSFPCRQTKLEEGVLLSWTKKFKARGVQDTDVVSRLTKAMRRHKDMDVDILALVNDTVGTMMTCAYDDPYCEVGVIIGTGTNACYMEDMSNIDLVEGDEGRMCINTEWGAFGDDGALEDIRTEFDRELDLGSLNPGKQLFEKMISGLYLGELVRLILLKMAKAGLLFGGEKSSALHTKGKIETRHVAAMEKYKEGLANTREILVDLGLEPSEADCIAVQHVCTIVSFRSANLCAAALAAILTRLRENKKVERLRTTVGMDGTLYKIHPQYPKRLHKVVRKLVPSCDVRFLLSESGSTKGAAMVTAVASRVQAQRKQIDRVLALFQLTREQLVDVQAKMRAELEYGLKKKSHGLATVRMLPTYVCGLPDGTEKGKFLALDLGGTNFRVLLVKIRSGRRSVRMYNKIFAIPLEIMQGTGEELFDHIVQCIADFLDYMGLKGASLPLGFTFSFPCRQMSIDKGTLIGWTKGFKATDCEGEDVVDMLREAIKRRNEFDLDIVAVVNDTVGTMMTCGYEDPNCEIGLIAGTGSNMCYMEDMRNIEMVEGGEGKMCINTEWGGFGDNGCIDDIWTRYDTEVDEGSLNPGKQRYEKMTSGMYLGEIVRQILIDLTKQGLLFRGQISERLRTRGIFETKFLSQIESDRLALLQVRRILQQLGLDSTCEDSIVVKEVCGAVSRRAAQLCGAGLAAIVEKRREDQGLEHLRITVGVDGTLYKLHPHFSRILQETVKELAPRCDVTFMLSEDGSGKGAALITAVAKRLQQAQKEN

SMILES	inhibition
O=C1NC(=O)N(c2ccc(F)cc2)C(=O)/C1=C/c1ccc2c(c1)CCCN2Cc1ccccc1	1.36%
CC(=O)OC1C2(CC3N4C(=O)C5(CO)SSC4(CC31O)C(=O)N5C)OC(C)C(C)(C)C2=O (configuration not stated)	-77% (active)
